Test results published in PubChem BioAssay (NCATS).
“And” between values parts separate entries of the source, which are not always exact repeats. Equal values may be shown once. Inconclusive results are not listed. The source made the active and inactive calls. Calls follow the shape of the dose curve; as a rule, active = well fitted inhibition curve with a large enough effect; inconclusive = small, poorly fitted or top-dose-only effect; inactive = flat fitted curve, though single readings scatter.

Legend:
CRL-7250 = normal cell line; test: Cytotoxic Profiling of Annotated Libraries Using Quantitative High-Throughput Screening (AID 1296008); details: Five cell lines viability, CellTiter-Glo ATP luminescence, 48-72 h; max response: hits give low values; also: potency is read from the fitted curve at half-maximal effect; as to max response: % is scaled to controls: 0 for no effect and ±100 for the full control effect
Summary of the method: (§1)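 Compounds were pin-transferred onto cells and incubated 48 or 72 hr at 37 degree Celsius, 95% humidity. CellTiter-Glo was added, plates sat 10 min at room temperature, then ATP-coupled luminescence was imaged as the viability read-out.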

HEK293 = test: as above; details: Five cell lines viability, CellTiter-Glo ATP luminescence, 48-72 h; max response: hits give low values
Summary of the method: as §1

HaCat [1] = test: as above; details: Five cell lines viability, CellTiter-Glo ATP luminescence, 48-72 h; max response: hits give low values
Summary of the method: as §1

KB-3-1 = test: as above; details: Five cell lines viability, CellTiter-Glo ATP luminescence, 48-72 h; max response: hits give low values
Summary of the method: as §1

NIH3T3 = test: as above; details: Five cell lines viability, CellTiter-Glo ATP luminescence, 48-72 h; max response: hits give low values
Summary of the method: as §1

HACAT [2] = test: qHTS assay to identify novel small-molecules to repurpose for Merkel cell carcinoma treatment (AID 1296009); details: MCC and control cell lines, CellTiter-Glo viability, 72 h
Summary of the method: (§2)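 Luminescence from CellTiter-Glo, read 10 min after addition at room temperature, reported viability following a 72 hr, 37 degree celsius treatment with NPC or MIPE compounds in titration; values normalized to plate controls.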

HEK293T = test: as above; details: MCC and control cell lines, CellTiter-Glo viability, 72 h; series mostly up to 44.8 µM
Summary of the method: as §2

[3] = at 44.8 µM (top of the series) unless noted
Also: nearly all actives have a fitted effect of over 60% in size.

COc1cc(NC(=O)c2ccccn2)ccc1Cl
inactive: max response (CRL-7250) 4.88% | outcome (HEK293) | outcome (HaCat [1]) | max response (KB-3-1) -6.58% | outcome (NIH3T3) | outcome (HACAT [2]; [3]) | Potency (HEK293T)

C(#Cc1cccc(CN2CCOCC2)c1)CCN1CCCCC1
inactive: max response (CRL-7250) -3.48% | outcome (HEK293) | outcome (HaCat [1]) | max response (KB-3-1) 2.31% | max response (NIH3T3) 1.81% | outcome (HACAT [2]; [3]) | Potency (HEK293T)

CC(=O)O[C@@H]1[C@H](O[C@@H]2O[C@H](CO)[C@@H](O)[C@H](O)[C@H]2O)[C@@H](O[C@@H]2O[C@@H](C)[C@H](O)[C@@H](O[C@@H]3O[C@H](CO)[C@@H](O)[C@H](O)[C@H]3O)[C@H]2O)[C@H](OC(=O)C23CCC4(C)C(=CCC5C6(C)CC(O)C(O[C@@H]7O[C@H](C(=O)O)[C@@H](O)[C@H](O)[C@H]7O)C(C)(C(=O)O)C6CCC54C)C2CC(C)(C)CC3O)O[C@@H]1C (some centres undefined)
inactive: max response (CRL-7250) -7.88% | outcome (HEK293) | outcome (HaCat [1]) | outcome (KB-3-1) | outcome (NIH3T3) | outcome (HACAT [2]; [3]) inactive [at 9.27 µM] | outcome (HEK293T) inactive [at 9.27 µM]

CC1(CO)CC2C(O)C(=O)C3(CO)CC3(C)C2C1 (centres undefined)
inactive: max response (CRL-7250) -4.66% | outcome (HEK293) | outcome (HaCat [1]) | max response (KB-3-1) 2.2% | outcome (NIH3T3) | outcome (HACAT [2]; [3]) | Potency (HEK293T)

CC(C)(O)CNc1nc(Nc2ccnc(C(F)(F)F)c2)nc(-c2cccc(C(F)(F)F)n2)n1
inactive: max response (CRL-7250) -2.34% and 1.41% | outcome (HaCat [1]) | max response (KB-3-1) 4.85% | max response (NIH3T3) 3.44% and -5.61% | outcome (HACAT [2]; at 17.4 µM (top of the series)) | outcome (HACAT [2]; at 44.8 µM (top of the series))
active: Potency (HEK293) 14.8 µM

CC1[C@@H](O)[C@@H](O)C2[C@]3(C)C(C[C@H]4OC(=O)[C@H](O)[C@]1(O)[C@@]24C)C(C)(O)C[C@H](O)[C@H]3O (some centres undefined)
inactive: outcome (CRL-7250) | outcome (HEK293) | outcome (HaCat [1]) | max response (KB-3-1) 4.32% | outcome (NIH3T3) | outcome (HACAT [2]; [3]) inactive [at 17.4 µM] | Potency (HEK293T)

COCCCNCC1COc2ccccc2O1 (centres undefined)
inactive: max response (CRL-7250) 1.45% | outcome (HEK293) | outcome (HaCat [1]) | max response (KB-3-1) 6.68% | max response (NIH3T3) 4.14% | outcome (HACAT [2]; [3]) | Potency (HEK293T)

C=C1C(=O)OC2/C=C(\C)CC/C=C(\C(=O)O)CC/C=C(\C)CCC12 (centres undefined)
inactive: outcome (CRL-7250) | outcome (HEK293) | outcome (HaCat [1]) | max response (KB-3-1) 5.52% | max response (NIH3T3) 2.63% | outcome (HACAT [2]; [3]) | Potency (HEK293T)

C#Cc1cnc2[nH]c(=O)n(C(CC)CC)c2n1
inactive: outcome (CRL-7250) | outcome (HEK293) | outcome (HaCat [1]) | max response (KB-3-1) 8.63% | outcome (NIH3T3) | outcome (HACAT [2]; [3]) | Potency (HEK293T)

O=C(c1ccccn1)c1cnn2c(-c3ccncc3)ccnc12
inactive: max response (CRL-7250) 3% | outcome (HEK293) | outcome (HaCat [1]) | max response (KB-3-1) -2.39% | max response (NIH3T3) 1.02% | outcome (HACAT [2]; [3]) | Potency (HEK293T)

CC(NC(=O)CC(=O)O)c1nc2ccccc2c(=O)[nH]1 (centres undefined)
inactive: max response (CRL-7250) -1.93% | outcome (HEK293) | outcome (HaCat [1]) | outcome (KB-3-1) | outcome (NIH3T3) | outcome (HACAT [2]; [3]) | Potency (HEK293T)

C=C1CCC(OC(C)=O)C2(C)CC3(O)OC(=O)C(C)=C3CC12 (centres undefined)
inactive: max response (CRL-7250) -6.35% | outcome (HEK293) | outcome (HaCat [1]) | max response (KB-3-1) 4.81% | max response (NIH3T3) -2.74% | outcome (HACAT [2]; [3]) | Potency (HEK293T)

CNC(=O)Nc1ccc(OC)c(NC(=O)NC(=O)c2cc(F)c(F)cc2Cl)c1
inactive: max response (CRL-7250) -5.98% | outcome (HEK293) | outcome (HaCat [1]) | max response (KB-3-1) 0.332% | outcome (NIH3T3) | outcome (HACAT [2]; [3]) | Potency (HEK293T)

CO[C@@H](Cc1ccc(OCCc2nc(-c3ccccc3)oc2C)c2ccsc12)C(=O)O
inactive: outcome (CRL-7250) | outcome (HEK293) | outcome (HaCat [1]) | max response (KB-3-1) -3.49% | outcome (NIH3T3) | outcome (HACAT [2]; [3]) | Potency (HEK293T)

OC[C@H]1O[C@@H](OCCc2ccc(O)cc2)[C@H](O)[C@@H](O)[C@@H]1O
inactive: max response (CRL-7250) 1.66% | max response (HEK293) -4.41% | outcome (HaCat [1]) | max response (KB-3-1) 7.2% and 9.78% | max response (NIH3T3) -4.78% | outcome (HACAT [2]; [3])
